Where “and” joins values, the source holds several entries; their conditions need not be identical. Equal values may be shown once. This is part of a sample that, as a whole, favours compounds with a hit. Of some 79,000 tested, about 15% had one in any assay. Rule as the data show it: active = growth inhibition above about 70%; inactive = the rest.
Legend:
[1] = NCI Yeast Anticancer Drug Screen. Data for the rad50 strain (AID 155);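 also: 0% = growth of vehicle-only cultures of the same strain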; settings: S. cerevisiae rad50 strain growth inhibition; at 50.0 µM; hits give high values
Outline: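 Readout: growth inhibition relative to vehicle-treated cultures. Compound exposure was carried out in a genetically defined yeast strain deficient in DNA damage repair.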

[2] = NCI Yeast Anticancer Drug Screen. Data for the mec2-1 strain (AID 157); settings: S. cerevisiae mec2-1 strain, at 50.0 µM, hits give high values
Outline: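 Mutant yeast (mec2-1) grown with compound; growth inhibition relative to vehicle control reported.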

[3] = NCI Yeast Anticancer Drug Screen. Data for the sgs1 mgt1 strain (AID 161);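 also: 0% = growth of cultures given vehicle only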; settings: S. cerevisiae sgs1 mgt1 strain, at 50.0 µM, hits give high values
Outline: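 This yeast growth screen uses a strain with defined DNA-repair lesions; compound-treated growth is compared with vehicle-treated growth.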

[4] = NCI Yeast Anticancer Drug Screen. Data for the cln2 rad14 strain (AID 165);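 also: 0% = growth equal to vehicle treated cultures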; settings: S. cerevisiae cln2 rad14 strain, at 50.0 µM, hits give high values
Outline: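 Readout is yeast growth inhibition versus vehicle-treated controls, using a strain with cln2 and rad14 alterations exposed to compound.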

[5] = NCI Yeast Anticancer Drug Screen. Data for the bub3 strain (AID 167); settings: S. cerevisiae bub3 mutant strain, at 50.0 µM, hits give high values
Outline: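 Readout: yeast growth inhibition, expressed relative to vehicle-only wells. The test organism is a mutant strain from a panel with lesions in DNA repair or checkpoint genes.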

[6] = NCI Yeast Anticancer Drug Screen. Data for the mlh1 rad18 strain (AID 175); settings: S. cerevisiae mlh1 rad18 strain growth inhibition; at 50.0 µM; hits give high values
Outline: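 Genetically defined yeast (DNA repair-deficient) exposed to compounds; growth inhibition determined relative to vehicle.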

Measured: growth inhibition

CC1(C)OCC(C2OC(C)(C)OC2C2OC(O)C=CC2=O)O1 (configuration not stated)
inactive: [1] 19.8% and 18.5% | [2] 18.9% and 2.1% | [3] 24.6% and 6.5% | [4] 9.05% and -4.9% | [5] 24.9% and 10.9% | [6] 20.3% and 10.6%

NCCCNCCSSC/C=C\CSSCCNCCCN
inactive: [1] 1.9% and -5.5% | [2] -15.6% and -4.85% | [3] 1.8% and -15.3% | [4] 1.15% and -16.8% | [5] 7.85% and -2.3% | [6] 11.3% and 1.45%

CC(=O)OCC1OC(Sc2nc(-c3ccc(C)cc3)c(C#N)c(=O)n2C2OC(COC(C)=O)C(OC(C)=O)C(OC(C)=O)C2OC(C)=O)C(OC(C)=O)C(OC(C)=O)C1OC(C)=O (configuration not stated)
inactive: [1] 5% and -9.15% | [2] 7.65% and -9.45% | [3] -3.1% and 20.9% | [4] -32% and 10.2% | [5] 7.2% and 20.1% | [6] -7.8% and -34.5%

Oc1ccccc1CNCc1ccccc1O
inactive: [1] -6.65% and -16.2% | [2] -13.5% and -2.7% | [3] -5.5% and -33% | [4] 23.8% and -28.1% | [5] 0.5% and -28.2% | [6] -1.05% and 3.55%

COc1cc(C)c2c(ccc3ccccc32)n1
inactive: [1] 24.6% and 23.9% | [2] 19.5% and 24.4% | [3] 16.5% and 11.2% | [4] -9.35% and 21.9% | [5] 10.2% and 16.4% | [6] 61.2% and 18.9%

CC(=O)OC1COC(n2cnc3c(=S)nc[nH]c32)C(OC(C)=O)C1OC(C)=O (configuration not stated)
inactive: [1] 24.2% and -2.35% | [2] -0.1% and -1.6% | [3] 21.3% and -16.4% | [4] 18.4% and -19.2% | [5] 0.7% and 1.65% | [6] 7.35% and -11.9%

O=P(O)(O)Oc1ccccc1
inactive: [1] -10.4% and -8.3% | [2] -6.25% and 6.05% | [3] -16.7% and 6.55% | [4] -9.8% and -9.95% | [5] -0.05% and -3.3% | [6] -12.1% and 9.2%

CC(O)COc1ccc(C2CCCCC2)cc1 (configuration not stated)
inactive: [1] 27.9% and 8% | [2] 10.4% and -21.6% | [3] 7.3% and 16.4% | [4] -10.2% and -25.9% | [5] -2.55% and -5.5% | [6] -11.6% and 13%

O=C(O)c1cc2ccccc2c(=O)[nH]1
inactive: [1] -2.25% and 29.4% | [2] 4.55% and 10.8% | [3] -6.9% and 21.9% | [4] 0.8% and 12.2% | [5] 0.9% and 4.45% | [6] 2.4% and -6.55%

COC(=O)C(CC(C)C)NC(=O)CN1C(=O)c2ccccc2C1=O (configuration not stated)
inactive: [1] -12.9% and 9.2% | [2] -5.95% and 10.9% | [3] 6.75% and 4.6% | [4] 5.05% and 6.3% | [5] -10% and 7.3% | [6] -2.4% and 1.45%

CC(C)c1ccc2c(c1)CC[C@H]1[C@](C)(C#N)CCC[C@]21C
inactive: [1] 1.1% and 0.25% | [2] -20.8% and -11.4% | [3] 0.6% and -17.2% | [4] -28.4% and -20.4% | [5] 1.25% and 13.2% | [6] 9.85% and 34.7%

CC(C)=CCCC(C)C1CCC2(C)C3=C(CCC12C)C1(C)CCC(O)C(C)(C)C1CC3 (configuration not stated)
inactive: [1] 32.6% and 9.75% | [2] 16.4% and 2.65% | [3] 27.6% and 20.9% | [4] 25.9% and -0.25% | [5] 7.8% and 15.2% | [6] 23.9% and 29.6%

CN1C(=O)N/C(=C\c2ccc(S(=O)(=O)N/N=C\C(O)C(O)C(O)C(O)CO)cc2)C1=O (configuration not stated)
inactive: [1] 2.65% and 7.85% | [2] 8.3% and 22.2% | [3] 17.9% and -4.2% | [4] 7.65% and 3.75% | [5] -19.1% and -1% | [6] 15.3% and 41.5%

CCCCCCCCCCCCc1ccccc1
inactive: [1] 2.15% and 17.9% | [2] 4.1% and 11.4% | [3] -4.15% and 2.6% | [4] 5.25% and -55.8% | [5] 18.2% and -19.8% | [6] 16.1% and -0.6%

O=C1C(c2ccccc2)=C(c2ccccc2)C(c2ccccc2)=C1c1ccccc1
inactive: [1] 36.6% and 12.2% | [2] -3.9% and 8.35% | [3] 15.8% and 25.2% | [4] -14% and -2.4% | [5] 0.25% and 12.2% | [6] 18.7% and 8.9%

CC(CCC(=O)O)C1CCC2C3C(O)CC4CC(O)CCC4(C)C3CC(O)C12C (configuration not stated)
inactive: [1] 42.7% and 3.65% | [2] 46.2% and -12.6% | [3] 45.4% and -17.3% | [4] 47.6% and 0.9% | [5] 46.7% and -9.35% | [6] 35.9% and 14.2%

CCN(CC)C(=O)N1CCN(C)CC1
inactive: [1] 26.1% and -15.6% | [2] -26.9% and -4.6% | [3] 1.4% and -3.65% | [4] -41.1% and 5.8% | [5] -1.1% and 9.7% | [6] 15.2% and -8%

O=c1[nH]c2[nH]c(=S)[nH]c(=S)c2[nH]1
inactive: [1] -19.7% and 13.8% | [2] 8.45% and -2.5% | [3] -17.5% and -4.85% | [4] 13.8% and -41.7% | [5] -24.7% and -10.8% | [6] -20.1% and -0.3%

O=c1[nH]c(SCc2ccccc2[N+](=O)[O-])nc2nc[nH]c12
inactive: [1] -3.6% and -22.9% | [2] -20.8% and 6.4% | [3] -11.8% and -0.5% | [4] -12.7% and 23.1% | [5] -10.8% and -30% | [6] -1.9% and -8.05%

CC(C)C(=O)/C=C/c1ccccc1
inactive: [1] 11.1% and 21.2% | [2] -2.4% and -2.75% | [3] 10% and -5.25% | [4] 18.2% and -12.6% | [5] 7.7% and -3.95% | [6] 17.8% and 8%

C=CCC(N)C(=O)O (configuration not stated)
inactive: [1] -11.9% and -1% | [2] -20.6% and -4.45% | [3] 4.95% and -1.85% | [4] 13.5% and 2.3% | [5] -10.6% and 8.3% | [6] -1.7% and -3%

COc1ccc(-c2nc(SC3OC(COC(C)=O)C(OC(C)=O)C(OC(C)=O)C3OC(C)=O)n(C3OC(COC(C)=O)C(OC(C)=O)C(OC(C)=O)C3OC(C)=O)c(=O)c2C#N)cc1 (configuration not stated)
inactive: [1] 11.2% and -3.9% | [2] 8.85% and -1% | [3] 22.4% and 18.1% | [4] -6.15% and -19.5% | [5] 3.35% and 14.9% | [6] -12.7% and -3.55%
